Compound activity as filed in PubChem BioAssay.
Cruzain inh noDet: inhibitors of Trypanosoma cruzi cruzain without detergent. 200,000 tested, 2.3% active. Potency, µM, for the others: max response, negative = inhibition, usual class: inhibitors. AID 1476. purified cruzain, Z-FR-AMC fluorescence, no detergent;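 further: plate controls were enzyme without inhibitor for no effect and buffer without enzyme for full effect; nearly all actives have a fitted effect of over 40% in size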
Target sequence (P25779 123-467 limits assumed): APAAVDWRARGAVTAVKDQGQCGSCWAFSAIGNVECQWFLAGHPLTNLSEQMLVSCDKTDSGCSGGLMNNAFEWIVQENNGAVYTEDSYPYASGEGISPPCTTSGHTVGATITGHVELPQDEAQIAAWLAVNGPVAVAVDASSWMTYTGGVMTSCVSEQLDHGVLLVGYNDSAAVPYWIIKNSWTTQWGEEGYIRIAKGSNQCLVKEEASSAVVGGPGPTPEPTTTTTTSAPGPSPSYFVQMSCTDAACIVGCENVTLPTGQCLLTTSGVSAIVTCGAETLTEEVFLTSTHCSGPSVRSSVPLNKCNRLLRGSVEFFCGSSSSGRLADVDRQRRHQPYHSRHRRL
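Detergent-free condition (0.00005% Triton X-100) in acetate buffer pH 5.5 with DTT. 1.5 nM enzyme and compound were pre-mixed 15 min, then 2 uM Z-FR-AMC substrate added; reaction progress from fluorescence change between first and third reads (60 s).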
Cruzain Triton: inhibitors of Trypanosoma cruzi cruzain with detergent; 200,000 tested, 0.43% active; Potency, µM, without a hit: max response, negative = inhibition, hits mostly inhibitors; purified cruzain, Z-FR-AMC fluorescence, 0.01% Triton; P25779;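 further: plate controls were neutral wells for no effect and buffer without enzyme for full effect; nearly all actives have a fitted effect of over 40% in size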
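Detergent-containing arm of a paired screen for aggregation-based inhibition: 0.01% Triton X-100 present. Cruzain at 1.5 nM cleaved 2 uM Z-FR-AMC at pH 5.5 with 5 mM DTT; AMC fluorescence gain over 60 s measured activity.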
Papain counter: counter-screen for cruzain inhibitors: papain inhibition; Potency, µM, for the others: max response, negative = inhibition, hits mostly inhibitors; AID 2161; purified papain, Z-FR-AMC fluorescence cleavage; shares compounds with Cruzain Triton; 410 tested, 41% active;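 further: 0% = no-compound wells and -100% = no-enzyme wells; nearly all actives have a fitted effect of over 35% in size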
Active calls of the source: *; u = inconclusive; x = not tested or not shown; ! = not confirmed by another sample. Hits are enriched below; roughly 2.5% of the tested compounds scored in any of these assays. The call rests on the fitted dose curve; in most records, active means well fitted curve in the direction sought with a large enough effect; inconclusive means small, poorly fitted or top-dose-only effect, or another doubt; inactive means no such curve, though single readings can be large; an effect the other way counts as inactive or inconclusive. Potency means the concentration at half of the fitted maximal effect.

SMILES	Cruzain inh noDet	Cruzain Triton	Papain counter
COc1cc(OC)c(NC(=O)C2=C(C)C(=O)OC23CCCCC3)cc1Cl	17%	-5%	x
O=C(CNC(=O)C1CCCCC1)OC(C(=O)c1ccccc1)c1ccccc1 (configuration not stated)	x	x	3%
CCN1CCN(CCCNC(=O)c2cc3c(s2)-c2ccccc2OC3)CC1	u	28µM*	10µM*
CCc1nnc(NS(=O)(=O)c2ccc(NC(=S)NC(=O)c3ccc(Br)cc3)cc2)s1	7%	u	x
COc1ccc(C(=O)Nc2ccccc2)cc1[N+](=O)[O-]	-3%	-5%	x
CC1=Nc2cc(C(=O)NC3CCCC3)ccc2Sc2ccc(Cl)cc21	u	-3%	x
Cc1ccc(C(=O)Nc2nc(-c3nnn(-c4cccc(Cl)c4C)c3C)ns2)cc1C	u	-2%	x
O=C(CCn1c(=O)c2ccccc2n(Cc2ccc(F)cc2Cl)c1=O)NCc1ccc2c(c1)OCO2	-5%	-3%	x
COc1ccc(NC(=O)CCc2c(C)nn(-c3ccc(N4CCCC4)nn3)c2C)cc1Cl	21%	-5%	x
CCOc1ccc(NC(C)=O)cc1N	-7%	1%	x
O=C(O)c1cc(-n2c(/C=C\c3ccc(F)cc3)nc3ccccc3c2=O)ccc1Cl	2%	0%	x
Cc1ccc(-c2nn(-c3ccccc3)cc2/C=N/NC(=O)c2ccc(Br)o2)cc1	u	1%	x
CCOc1ccc(-c2csc(NC(=O)c3ccc(S(=O)(=O)N4CCc5ccccc5C4)cc3)n2)cc1	4µM*	-1%	11%
COCCNc1ncnc2ccc(-c3ccoc3)cc12	-23%	-6%	x
COc1ccccc1CNC(=O)C1CCCN(S(=O)(=O)c2ccc3c(c2)oc(=O)n3C)C1 (configuration not stated)	-2%	-1%	x
CN1CCN(C2=C(Cl)C(=O)N(c3cccc(Cl)c3)C2=O)CC1	u	-26%	x
CCCn1c(C)cc(/C=C(\C#N)C(=O)OCC(=O)Nc2ccc(OC)c(Cl)c2)c1C	-12%	-10%	x
Cc1ccc(S(=O)(=O)N[C@@H](Cc2ccccc2)C(=O)CCl)cc1	3.2µM*	7.1µM*	16µM*!
Cc1ccc(CN(Cc2cc3cc4c(cc3[nH]c2=O)OCCO4)Cc2nnnn2Cc2ccco2)cc1	11%	20µM*	-26%
Cc1c(C(=O)Nc2ccc(F)cc2)oc2ccc(S(=O)(=O)N3CCCCCC3)cc12	32µM*	0%	x
CCc1nn(C(CC)C(=O)NCc2ccc(F)cc2)c(=O)c2cc3occc3n12 (configuration not stated)	-9%	-2%	x
O=C(COC(=O)CCSc1ccccc1Cl)Nc1ccc(F)cc1F	13µM*	14µM*	-2%
CCOC(=O)C1=C(CN2CCN(c3ccccc3OC)CC2)NC(=O)NC1c1ccccc1 (configuration not stated)	2%	1%	x
CCc1nc2ccccc2n1CCCCOc1ccc(C)cc1	6%	-11%	x
Cc1cccc(C(=O)Nc2ccc3oc(-c4cccc5c(Br)cccc45)nc3c2)c1	u	0%	x
SMILES	Cruzain inh noDet	Cruzain Triton	Papain counter
COc1cccc(CNC(=O)c2sc3nc[nH]c(=O)c3c2C)c1	-2%	-3%	x
CCOC(=O)CCNC(=O)N1CCN(S(=O)(=O)c2ccc3c(ccn3C)c2)CC1	-2%	0%	x
Cc1ccn2c(=O)c(C(=O)NCCc3ccccc3)c(O)nc2c1	-2%	1%	x
Cc1c(O)c(CN2CCCCC2)cc2c3c(c(=O)oc12)CCC3	u	-29%	x
Cc1ccc(Cn2c(CN3CCC(C(=O)O)CC3)cc3ccccc32)cc1	2%	-3%	x
COc1cc2c(cc1NC(=O)COc1ccc(Cl)cc1)oc1ccccc12	-1%	-2%	x
C=Cn1ccnc1P(=S)(c1ccc2c(c1)c1ccccc1n2CC)c1nccn1C=C	u	-4%	6%
O=C(O)[C@@H]1[C@@H]2C[C@H]([C@@H](Br)[C@H]2N2C(=O)CCC2=O)[C@@H]1C(=O)O	11%	3%	x
O=C(CSc1nc2ccccc2c2nc(-c3ccccc3)nn12)Nc1ccc(Br)cc1	2%	2%	x
COc1ccc2[nH]c(=O)c(CN(C3CCCCC3)C(c3nnnn3Cc3ccco3)C(C)C)cc2c1 (configuration not stated)	u	-24%	x
Cc1ccc(NC(=O)c2ccc(-n3nncc3-c3ccccc3)cc2)cc1	x	x	4%
Cn1c(CCNC(=O)C(C)(C)C)nc2ccccc21	4%	4%	x
COc1ccc2[nH]c3c(NCCN4CCCCC4)ncnc3c2c1	13µM*	16µM*	5%
CCCCn1nc(NC(=O)c2cccc(Cl)c2)c2cc3ccc(C)cc3nc21	-17%	0%	x
COc1nc(C#N)nc(N(C)C)n1	13µM*	10µM*	16µM*
CCC(Sc1nnc2c(n1)[nH]c1ccccc12)C(=O)Nc1ccccc1OC (configuration not stated)	-7%	-8%	x
CCOC(=O)C(C(=O)OCC)N(C#N)c1nc(OC)nc(N(C)C)n1	10µM*	3.5µM*	28µM*
Cc1ccc(C)c(NC(=O)CSc2nnc(-c3ccccc3)o2)c1	-4%	0%	x
Cc1cc(C)c(NC(=O)CSc2nc3ccccc3nc2N2CCCCC2)c(C)c1	2%	-2%	x
O=C(CCCc1nc(-c2ccccc2)no1)Nc1cc(C(F)(F)F)cc(C(F)(F)F)c1	-10%	-13%	x
